Consider 98 compounds from PubChem BioAssay AID1246 (Columbia University Molecular Screening Center, 2008).

Molecules are shown by their SMILES. Hit rate of the full screen: of about 120,000 compounds, about 840 (0.7%) were called active.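 Rule for the calls: active = inhibition above the batch mean plus 3 SD, and confirmed as a hit on visual image review (cut at about 43% in these data); inconclusive = passes the inhibition cutoff but fails visual image review; inactive = the rest.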 For the sample, actives were picked, then their nearest neighbours and some compounds at random.

Broadly, the inhibition is the change of the read-out against control, counted positive when it falls.

A short description of this assay: E-selectin induction blockers in HUVEC – imaging, immunofluorescence, high content, primary screen (AID 1246).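 Note: 0% = TNF-stimulated DMSO wells and 100% = unstimulated control wells.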 The following applies: HUVEC TNFa-induced E-selectin immunofluorescence, at 2 µM, stronger effect = higher value.
Consider `COc1ccc(-n2nnnc2SCC(=O)NCc2cccs2)cc1`, for which the inhibition was 12.9% (inactive).
Take `CC(=O)c1ccc(NC(=O)Nc2ccc([N+](=O)[O-])cc2C)cc1`: the inhibition was 70.8% (active).
To `O=C1CCC(=O)N1c1ccc(NCCc2ccccc2F)c([N+](=O)[O-])c1` belongs -8.93% (inactive); to `O=S(=O)(/N=C(/Nc1ccccn1)c1ccccc1)c1ccc(Cl)cc1`, -19.7% (inactive).
For `CCCS(=O)(=O)N1CCC(CCOc2ccccc2)(C(=O)OCC)CC1`, the inhibition is -12.3% (inactive).
Under `CSc1nc(C)cc(SC(C(C)=O)C(=O)Nc2ccccc2)n1` (stereo not drawn) stands -11.9% (inactive); under `C=CCn1c(=O)c2ccccc2n2c(SCC(=O)N3CCCc4ccccc43)nnc12`, 80.1% (active).
Under `O=C(CC12CC3CC(CC(C3)C1)C2)NCc1ccco1` stands 23.1% (inactive).
Under `CCN1C(=O)/C(=c2\s/c(=C3\Sc4ccccc4N3C)c(=O)n2C)N(C)C1=S` stands -4.14% (inactive); under `O=S(=O)(c1ccc2c(c1)OCCO2)N1CCc2ccccc21`, 27.9% (inactive).
In the case of `COc1ccc2c(c1OC)C(=O)OC2c1c(O)nc(SC)n(-c2ccccc2)c1=O` (stereo not drawn), the inhibition is 95% (active).
Under `Cc1ccc(C(=O)NC(=S)Nc2ccc(N3CCOCC3)cc2)cc1` stands 2.01% (inactive); under `CC(=O)NCCn1c(SCC(=O)Nc2ccc(C)cc2)nc2ccccc2c1=O`, -10.7% (inactive); under `COc1ccc(-c2[nH]ncc2CN(C)Cc2cccnc2)c(F)c1`, -5.34% (inactive).
To `Brc1cc(/C=N/n2cnnc2)oc1Br` belongs -13.4% (inactive); to `CN1CCN(c2ccc(NC(=O)COc3ccc(Cl)cc3Cl)cc2)CC1`, 3.16% (inactive); to `CC(C)C(c1nnnn1Cc1ccccc1)N1CCC(C(N)=O)CC1` (stereo not drawn), 100% (active).
To `O=C(CSc1nnc(-c2ccco2)n1Cc1ccccc1)NC(=O)NCc1ccco1` belongs -1.5% (inactive).
As for `Cc1ccc(NC(=O)COc2ccc(-n3ccnc3)cc2)cc1Cl`, the inhibition was 73% (active).
Under `Cc1ccnc(NC(=O)CCCOc2ccccc2)c1` stands 4.53% (inactive); under `O=C(CCCN1C(=O)c2cccc3cccc(c23)C1=O)N1CCN(Cc2ccc3c(c2)OCO3)CC1`, -25.6% (inactive); under `CC(=O)c1ccc2c(ccc3ccccc32)c1`, 22.7% (inactive).
To `CNC(=O)COC(=O)c1cc(-c2ccc(OC)cc2)nc2ccccc12` belongs -50.4% (inactive); to `CCc1cc2c(NC3CCCC3)ncnc2s1`, -4.12% (inactive); to `C=CCC(C(=O)c1ccccc1)[N+](C)(C)CC=C` (stereo not drawn), -21.6% (inactive).
To `COc1ccc(-n2nnnc2SCc2nc(N)nc(N3CCOCC3)n2)cc1` belongs 61.2% (active); to `Cc1ccc(N2CCN(C3=NC(=O)/C(=C\c4cccs4)S3)CC2)cc1`, -36.9% (inactive); to `CC(=O)Nc1nc(N(C)C)nc(N(C)C)n1`, 13.8% (inactive).
Regarding `O=C(NCc1nnc(SCC(=O)N2CCCc3ccccc32)o1)c1ccccc1F`, the inhibition is -38.5% (inactive).
Regarding `C/C=N/NC(=O)CCCC(=O)N/N=C/C`, the inhibition is -10.5% (inactive).
Under `O=[n+]1c2c(n([O-])c3cc(Br)ccc31)CCC2` stands 8.3% (inactive); under `Cc1nc(-c2ccc(Cl)cc2)sc1C(=O)CBr`, 24.5% (inactive); under `O=S(=O)(/N=C(/Nc1ccccc1)c1ccccc1)c1cccs1`, 68.3% (active).
Under `Cn1cccc1C(C#N)c1ccccc1C#N` (stereo not drawn) stands 20.5% (inactive).
To `C(=N/N1CCN(c2ccccc2)CC1)/c1cccs1` belongs -23.6% (inactive); to `Cc1cc(C)c(C#N)c(SCC(=O)Nc2ccccc2)n1`, -29.3% (inactive); to `CN(C)S(=O)(=O)c1cc(NC(=O)CN2C(=O)NC3(CCCc4ccccc43)C2=O)ccc1Cl` (stereo not drawn), 67.1% (active).
Consider `CCN(CC)S(=O)(=O)c1ccc(N(C)CCc2ccc(OC)c(OC)c2)nc1`, for which the inhibition was 0.93% (inactive).
Under `CN(C)C(=O)c1nc2ccc(Cl)cn2c1CN1CCN(c2ncccn2)CC1` stands -15.7% (inactive); under `CCOC(=O)c1sc(NC(=O)CSc2nnc(-c3ccco3)o2)c(C(=O)OCC)c1C`, -40.2% (inactive).
To `CN(C)CC(C)(C)CNC(=O)c1cc(Br)cc(Br)c1O` belongs 0.11% (inactive); to `Cn1c(SCC(=O)N2CCCc3ccccc32)nc2ccccc2c1=O`, -1.81% (inactive).
Regarding `O=C(Nc1ccnc(-c2ccncc2)n1)c1cccs1`, the inhibition was -27.2% (inactive).
Under `COc1cccc(CNC(=O)c2n[nH]c3ccccc23)c1` stands 21.4% (inactive); under `CCn1c(SCC(=O)NCc2ccco2)nnc1-c1ccc(N)cc1`, 69.4% (active).
Under `O=C(Cc1cccs1)Nc1nnc(SCc2ccc(F)cc2)s1` stands -12.5% (inactive).
Under `COC(=O)C(=Nc1ccccc1)/C(C(=O)C(=O)N(C)c1ccccc1)=C(\O)c1ccc(Cl)cc1` stands -20.7% (inactive); under `CCN(CC)CCNC(=O)c1ccc(NC(=O)c2c(F)cccc2Cl)cc1`, -1.94% (inactive).
With `CC(=O)Oc1cccc(N2C(=O)CC(Nc3ccc(N4CCOCC4)cc3)C2=O)c1` (stereo not drawn), the inhibition was -16.6% (inactive).
To `CCOC(=O)c1c(NC(=O)CSc2nnc(CNc3ccc(C)cc3C)o2)sc(C)c1C` belongs 74.5% (active); to `CC1COc2ccccc2N1S(=O)(=O)c1ccccc1` (stereo not drawn), 10% (inactive); to `Cc1cc(C)n(Cc2cnc(N3CCOCC3)s2)n1`, 1.48% (inactive).
Under `COc1ccc(C(=O)Nc2ccc(S(=O)(=O)NC(C)C)cc2)cc1` stands -8.02% (inactive); under `Cc1cc(C)c2c(c1)c(C)cc1nnc(SCC(=O)NCc3ccco3)n12`, 9.01% (inactive).
With `CCOC(=O)COc1ccc([N+](=O)[O-])cc1`, the inhibition is 7.8% (inactive).
To `O=C(c1c(Cl)nc2sccn12)N1CCCc2ccccc21` belongs 79% (active); to `COc1ccc(C2CC(=O)n3c(nc4ccccc43)S2)cc1OC` (stereo not drawn), -0.21% (inactive); to `O=C(O)CCn1c(SCc2cc(=O)n3ccccc3n2)nc2ccsc2c1=O`, 7.79% (inactive).
Under `Cc1occc1C(=O)N1CCCc2ccccc21` stands 19.4% (inactive).
To `CC(=O)c1ccc(N=C2SCCCN2C(=O)C2CCCCC2)cc1` belongs 7.89% (inactive).
For `Cc1ccc(NC(=O)c2oc3ccccc3c2C)c([N+](=O)[O-])c1`, the inhibition was 7.01% (inactive).
To `Fc1ccccc1Cn1cnc(NC(=S)NCCc2ccccc2)n1` belongs -14.1% (inactive); to `Cc1ccc(-n2c(C)cc(C(=O)CN3C(=O)C(=O)N(C4CCCC4)C3=O)c2C)cc1`, -16.5% (inactive); to `CCNC(=S)NNC(=O)C1CCN(Cc2ccccc2)CC1`, -1.82% (inactive).
Under `O=C(Cn1nnc2ccccc2c1=O)NCc1ccc(Cl)cc1` stands -24.9% (inactive); under `Cc1cc(C)nc(SCC(=O)N(C)C)n1`, 0.21% (inactive); under `CCOC(=O)c1sc(=NC(=O)/C=C/c2cccs2)n(C)c1C`, -26.1% (inactive).
Turning to `Cc1cc(C)n(-c2nnc(N3CCN(c4ccccc4)CC3)nn2)n1`, the inhibition was 1.97% (inactive).
Under `O=C(N/N=C/c1cc2c(cc1Br)OCO2)C1COc2ccccc2O1` (stereo not drawn) stands -17.4% (inactive).
As to `O=C(O)CCCCOn1ccnc1`, the inhibition was 2.16% (inactive).
On to `CC(=O)c1cccc(NC(=O)Nc2ccc(C)cc2)c1`, for which the inhibition was 8.52% (inactive).
With `CS(=O)(=O)n1nc(-c2ccco2)nc1N`, the inhibition was -27.1% (inactive).
Under `CCC(=O)Nc1cccc(NC(=O)CSc2nnc(-c3ccc(NS(C)(=O)=O)cc3)n2C)c1` stands 64.3% (active); under `CCOC(=O)N1CCN(CCC(=O)Nc2cc(OC)ccc2OC)CC1`, -40.9% (inactive); under `Cc1cccc(NC(=O)CN2C(=O)CNC2=O)c1`, -1.87% (inactive).
To `Cc1ccc(C(c2nnnn2CS(=O)(=O)c2ccc(C)cc2)N2CCC(C(N)=O)CC2)cc1` (stereo not drawn) belongs -22.9% (inactive).
To `CC(=O)C1(C)N(O)C(C)(C)C(c2cccs2)=[N+]1[O-]` (stereo not drawn) belongs -15.7% (inactive).
Take `CCCCOc1ccc(N(CC(=O)NCC2CCCO2)C(=O)CCC(=O)Nc2cc(C)ccn2)cc1` (stereo not drawn): the inhibition was 13.7% (inactive).
To `COc1ccc(S(=O)(=O)N2CCN(C(=O)c3cc(C)oc3C)CC2)cc1` belongs -37.8% (inactive); to `Cc1ccc(C)c(Cn2cnc3c(oc4ccccc43)c2=O)c1`, -10.7% (inactive).
Under `CCc1ccc(NC(=O)Cn2nc(C)c([N+](=O)[O-])c2C)cc1` stands 24.3% (inactive).
In the case of `CC(=O)Nc1ccccc1Sc1ccc2c3c(cccc13)C(=O)N(c1ccc(C)cc1)C2=O`, the inhibition is 62.1% (active).
For `CCN1CCN(CC(=O)Nc2sc3c(c2C#N)CCC3)CC1`, the inhibition is 9.33% (inactive).
In the case of `OCCNCCCCOc1ccccc1F`, the inhibition is -13.2% (inactive).
For the compound `CC(Sc1nnc2c(n1)C1CCC2(C)C1(C)C)C(=O)Nc1ccccc1` (stereo not drawn), the inhibition is 70.7% (active).
Under `COC(=O)c1c(C(=O)OC)c(-c2cccc(C)c2)n2c1CS(=O)C2` (stereo not drawn) stands 58.3% (inactive); under `CCCNC(=S)N1CCCC(c2nc3ccccc3[nH]2)C1` (stereo not drawn), -49% (inactive).
Under `CCCCN(C(=O)/C=C/c1ccco1)c1c(N)n(CC(C)C)c(=O)[nH]c1=O` stands 7.93% (inactive).
Regarding `C=CCN(CC=C)CCOc1ccccc1[N+](=O)[O-]`, the inhibition was -5.8% (inactive).
Under `Cc1cc(OC(=O)c2ccccc2)c([N+](=O)[O-])c(=O)[nH]1` stands -11.2% (inactive); under `CCOc1cc(-c2nc3cc(C)ccn3c2NCC2CCCO2)ccc1O` (stereo not drawn), -1.41% (inactive).
Under `COc1ccccc1CNC(=O)C1Cc2ccccc2C(=O)O1` (stereo not drawn) stands -3.67% (inactive); under `Nc1ccc(S(=O)(=O)Nc2nccc(/C=C/c3ccc(Br)s3)n2)cc1`, 11.1% (inactive); under `O=C1c2ccccc2NC(c2ccccn2)N1NS(=O)(=O)c1ccccc1` (stereo not drawn), 12.1% (inactive).
To `Cc1ccc(CSc2nc3[nH]ncc3c(=O)[nH]2)cc1` belongs 16% (inactive); to `CC1=NN(C(C)C)C(=O)C1`, 53.9% (active); to `COc1ccc(-c2cc(C(F)(F)F)nc(NCc3cccnc3)n2)cc1`, 6.81% (inactive).
Regarding `COc1ccc(NC(=S)Nc2ccccc2Cl)cn1`, the inhibition is -66.9% (inactive).
